Results as given in PubChem BioAssay (NCI).
Compounds without any hit were thinned out: in the full panel of roughly 79,000, 15% have a hit. A number with no mark means an inactive call. Activity calls are given as the source filed them. Rule as the data show it: active = growth inhibition above about 70%; inactive = the rest.

assay: NCI Yeast Anticancer Drug Screen. Data for the bub3 strain (AID 167); conditions: S. cerevisiae bub3 mutant strain, at 50.0 µM, stronger effect = higher value
Procedure, shortened: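 Screening used yeast with an engineered genetic alteration affecting cell cycle control. Compound-exposed cultures were compared with vehicle cultures, and reduced growth was taken as inhibition.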

Compound	growth inhibition
Cc1cccc(C2ON=C(c3ccccc3)N2C23CC4CC(CC(C4)C2)C3)c1 (stereo not drawn)	0.75%
CCN(CC)C1C(=O)NC1C#Cc1ccccc1 (stereo not drawn)	7.6%
CCCCCCN(CCCCCC)CC(O)c1c(Cl)ccc2ccccc12 (stereo not drawn)	96.4% (active)
COc1ccc2c(c1)CC/C(=C\C1(Sc3ccccc3)CC1)C2O (stereo not drawn)	-10.7%
C[N+](C)([O-])Cc1cccc(NC(=O)c2ccc(C(=O)Nc3cccc(C[N+](C)(C)[O-])c3)cc2)c1	-12.8%
CC1(C)C(=O)C(C)(C)C1=NN	-4.9%
CCC(CC)NCCCNc1cc(OC)cc2cccnc12	30.9%
CC(C)OC(=O)N[C@@H]1c2ccccc2CC[C@H]1I	24.7%
c1ccc(-c2cc(-c3ccccc3)c(-c3ccccc3)c(-c3ccccc3)c2)cc1	-4.1%

assay: NCI Yeast Anticancer Drug Screen. Data for the mlh1 rad18 strain (AID 175); conditions: S. cerevisiae mlh1 rad18 strain growth inhibition; at 50.0 µM; stronger effect = higher value
Procedure, shortened: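 In this whole-cell yeast screen, a strain with altered DNA damage repair is challenged with compound, and its growth is measured against matched vehicle-treated controls.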

Compound	growth inhibition
Nc1ccc(CC(N)C(=O)O)cc1 (stereo not drawn)	-13.3%
OCCN1OCCCC1c1ccccc1 (stereo not drawn)	0.1%
CCOC(=O)/C=C/n1c2ccccc2c(=O)c2cc(OC)ccc21	-2.4%
COC(=O)/C(=N\N)C(C(=O)C(=O)Nc1nc(=S)[nH][nH]1)c1nc2ccc([N+](=O)[O-])cc2[nH]c1=O (stereo not drawn)	22.6%
CN(C)CC1CCCC/C1=N\OC(=O)c1ccccc1 (stereo not drawn)	8.1%
Cc1ccc(-c2cc(C(=O)NN)c(C#N)c(=O)[nH]2)cc1	26.1%
CN(/N=C/c1ccc(O)c(/C=N/N(C)c2ccccn2)n1)c1ccccn1	8.3%
CNC(=O)N(Cl)c1ccc(Cl)cc1	-0.25%
NC(CC(=O)O)C(=O)OCc1cccc(N=Nc2ccccc2)c1 (stereo not drawn)	4.3%
CCc1c[nH]c(C=O)c1CC	18.6%
O=C1CC(c2ccccc2)S(=O)(=O)c2ccccc2N1 (stereo not drawn)	1.45%
O=C1CSC(c2ccccn2)N1CCN1C(=O)CSC1c1ccccn1 (stereo not drawn)	6.65%
O=C(NC(Cc1c[nH]c2ccccc12)(C(=O)O)C(=O)O)OCc1ccccc1	17.8%
O=S1(=O)CS(=O)(=O)OCCCCO1	7.85%
CCC(COC(=O)C(c1ccccc1)c1ccccc1)NC1CCCCC1 (stereo not drawn)	27.6%
N#CC(C#N)=NO (tested in a mixture with another compound)	5.75%
Cn1c(N)nc2c1c(=O)[nH]c(=O)n2C	21.8%

Compound	growth inhibition
COc1ccc2nc(NC(=O)C(=O)C(C(=O)c3ccccc3-c3ccccc3)C3OC(=O)c4ccccc43)sc2c1 (stereo not drawn)	-16.1%
O=C(O)c1cc(Br)c(O)cc1O	7%
CCc1cc(C)cc(C(C)(C)C)c1	22%
O=c1[nH]nc(-c2ccccc2)n1/N=C/c1c(O)ccc2ccccc12	24.6%
CC(C)C1CC[N-]CC1.CC(C)C1CC[N-]CC1.[Cl][Pt+2][Cl]	75.4% (active)
C(=C\c1ccco1)/c1ccco1	-25.9%
CC(C)(c1cn(Cc2ccccc2)c2ccccc12)c1cn(Cc2ccccc2)c2ccccc12	10.8%
Cn1c(=O)c2[nH]c(SCC(=O)O)nc2n(C)c1=O	-3.65%
Cc1cc(C)[n+](C)c(/C=C/c2ccc([N+](=O)[O-])cc2)n1	23.2%
COc1ccc(NC(=O)/C(Cc2nc3ccccc3[nH]c2=O)=N\O)c(OC)c1	-13.7%
COc1ccc2c(c1OC)C(Cc1ccccc1)N1CCc3cc4c(cc3C1C2)OCO4 (stereo not drawn)	77.8% (active)
COC1C(O)CC(OC2C(C)OC(Oc3cc(O)c4c(O)c5c(cc4c3)C[C@@H]([C@H](OC)C(=O)[C@@H](O)[C@@H](C)O)[C@H](OC3CC(OC4CC(OC6CC(C)(O)C(O)C(C)O6)C(O)C(C)O4)C(O)C(C)O3)C5=O)CC2OC(C)=O)OC1C (stereo partly drawn)	0.4%
O=C(O)c1cc2ccccc2c(N=Nc2cc(C(F)(F)F)ccc2Cl)c1O	-13.1%
COc1ccc(CCCCl)c(C2=NCCc3ccccc32)c1	1.95%
Cc1cccc(C2ON=C(c3ccccc3)N2C23CC4CC(CC(C4)C2)C3)c1 (stereo not drawn)	-33.5%
CCN(CC)C1C(=O)NC1C#Cc1ccccc1 (stereo not drawn)	15.6%
CCCCCCN(CCCCCC)CC(O)c1c(Cl)ccc2ccccc12 (stereo not drawn)	98.5% (active)
